Several values for one entry are separate records, joined by “and”; a condition that tells them apart may be missing. Identical values can stand only once.
target: Ribosomal protein S6 kinase alpha-5 (Homo sapiens) (UniProt O75582); details: at 0.1 µM
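Also: mean inhibition of MSK1 reported, from a GSK PKIS inhibitor set screen.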

Sequence of Ribosomal protein S6 kinase alpha-5 (Homo sapiens) (O75582 whole entry, looked up): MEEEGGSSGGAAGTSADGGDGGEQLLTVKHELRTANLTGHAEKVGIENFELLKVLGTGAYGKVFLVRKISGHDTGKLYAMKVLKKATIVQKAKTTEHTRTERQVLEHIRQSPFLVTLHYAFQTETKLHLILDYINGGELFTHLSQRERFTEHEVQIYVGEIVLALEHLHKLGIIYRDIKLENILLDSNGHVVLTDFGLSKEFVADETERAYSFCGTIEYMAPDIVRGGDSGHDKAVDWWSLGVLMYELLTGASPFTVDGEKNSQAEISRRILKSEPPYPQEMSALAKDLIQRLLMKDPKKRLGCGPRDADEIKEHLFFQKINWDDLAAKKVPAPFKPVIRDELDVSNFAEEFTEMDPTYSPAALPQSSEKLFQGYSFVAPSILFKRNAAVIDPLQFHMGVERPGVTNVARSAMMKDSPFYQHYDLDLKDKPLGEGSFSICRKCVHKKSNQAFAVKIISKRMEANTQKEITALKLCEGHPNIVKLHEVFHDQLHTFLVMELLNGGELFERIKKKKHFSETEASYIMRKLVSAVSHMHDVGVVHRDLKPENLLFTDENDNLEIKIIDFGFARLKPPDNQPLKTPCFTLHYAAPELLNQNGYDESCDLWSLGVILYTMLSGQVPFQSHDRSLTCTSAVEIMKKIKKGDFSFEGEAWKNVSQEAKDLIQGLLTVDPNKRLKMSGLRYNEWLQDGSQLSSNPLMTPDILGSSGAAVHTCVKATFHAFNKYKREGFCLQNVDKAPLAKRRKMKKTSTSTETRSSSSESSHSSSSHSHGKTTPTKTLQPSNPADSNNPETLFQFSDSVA

Question: `c1cnn2ncc(-c3ccnc(NCCCN4CCOCC4)n3)c2c1` was tested. Which inhibition did it give?
Answer: 6.61%

Question: Which inhibition does the source give for `CS(=O)(=O)CCNCc1ccoc1-c1ccc2ncnc(Nc3ccc(OCc4ccccc4)cc3)c2c1` here?
Answer: -0.3%

Question: How did the inhibition turn out when `COc1ccccc1-c1cc(/C=C2\C(=O)Nc3ncc(Br)cc32)cc(Br)c1O` was run?
Answer: 3.42%

Question: Which inhibition does the source give for `CN(C)CCNC(=O)Nc1ccc(N(C)c2ccnc(Nc3ccc(CS(C)(=O)=O)cc3)n2)cc1` here?
Answer: 3.26%

Question: For `N#Cc1cccc(Nc2ncc(-c3ccccc3)o2)c1`, which inhibition is on record?
Answer: 1.22%

Question: For `Cc1nnc(-c2cccc(-c3ccc(C(=O)NCC4CC4)cc3)c2)o1`, which inhibition is on record?
Answer: 4.52%

Question: `CCN1CCC(C(=O)Nc2n[nH]c3nnc(-c4cccc(F)c4F)cc23)CC1` was tested. Which inhibition did it give?
Answer: -1.22%

Question: How did the inhibition turn out when `FC(F)(F)CNc1nccc(-c2cnn3ncccc23)n1` was run?
Answer: 1.98%

Question: For `c1ccc(-c2n[nH]cc2-c2ccnc(-c3ccc(OCCn4ccnc4)cc3)c2)nc1`, which inhibition is on record?
Answer: -4.46%

Question: How did the inhibition turn out when `COc1cccc(Nc2nccc(-c3cnn4ncccc34)n2)c1` was run?
Answer: 1.02%

Question: How did the inhibition turn out when `CS(=O)(=O)CCNCc1ccc(-c2ccc3ncnc(Nc4ccc(OCc5ccccc5)cc4)c3c2)o1` was run?
Answer: 1.86%

Question: Which inhibition does the source give for `CN1CCN(Cc2ccc(-c3cc4ncnc(Nc5ccc(OCc6cccc(F)c6)c(Cl)c5)c4s3)o2)CC1` here?
Answer: 7.37% and 3.64%

Question: With `O=C(O[C@H]1CN[C@H](C#Cc2cc3ncnc(Nc4ccc5c(cnn5Cc5ccccc5)c4)c3s2)C1)N1CCOCC1` as the compound, how does the inhibition read?
Answer: -1.78%

Question: How did the inhibition turn out when `O=C(O[C@H]1CN[C@H](C#Cc2cc3ncnc(Nc4ccc5c(ccn5Cc5cc(F)ccc5F)c4)c3s2)C1)N1CCOCC1` was run?
Answer: -1.77%

Question: How did the inhibition turn out when `CS(=O)(=O)Nc1ccc(-c2ccc3c(NC(=O)C4CC4)n[nH]c3c2)cc1` was run?
Answer: 3.35%

Question: Which inhibition does the source give for `O=C(Nc1n[nH]c2nnc(-c3cccnc3)cc12)C1CC1` here?
Answer: -1.47%

Question: For `COc1ccc(Nc2ncc(-c3ccccc3)o2)cc1OC`, which inhibition is on record?
Answer: 0.37%

Question: How did the inhibition turn out when `COc1ccc(-c2nn3ncccc3c2-c2ccnc(Nc3ccc(F)c(F)c3)n2)cc1` was run?
Answer: 3.92%

Question: How did the inhibition turn out when `OCCCNc1nccc(-c2c(-c3ccc(F)cc3)nn3cc(C(F)(F)F)ccc23)n1` was run?
Answer: 4.64%

Question: With `CC1(C)CC(n2cnc(-c3ccc(F)cc3)c2-c2ccnc(N)n2)CC(C)(C)N1` as the compound, how does the inhibition read?
Answer: -2.87%

Question: With `Cc1cc(O)cc(C)c1/C=C/c1cncc(C(N)=O)c1` as the compound, how does the inhibition read?
Answer: 1.68%

Question: Which inhibition does the source give for `CN1CCC(n2cnc(-c3ccc(F)cc3)c2-c2ccnc(NCCO)n2)CC1` here?
Answer: 3.35%

Question: How did the inhibition turn out when `O=C1Nc2ccccc2/C1=C1\CCc2cc(O)ccc21` was run?
Answer: 1.96%

Question: `CC1=C(C(=O)Nc2ccc3[nH]ncc3c2)C(c2ccc(F)cc2)N=C(c2ccc(C(F)(F)F)nc2)N1` (stereo unspecified) was tested. Which inhibition did it give?
Answer: 3.51%

Question: `COC(=O)Nc1nc2ccc(Oc3ccc(NC(=O)Nc4cc(C(F)(F)F)ccc4F)cc3)cc2s1` was tested. Which inhibition did it give?
Answer: 0.52%

Question: Which inhibition does the source give for `Cn1c(-c2nonc2N)nc2cnccc21` here?
Answer: 32.7%

Question: Which inhibition does the source give for `CNC(=O)c1ncccc1Nc1nc(Nc2cc3c(cc2OC)CCCN3C(=O)CN(C)C)nc2[nH]ccc12` here?
Answer: 3.81%

Question: For `COc1c(C(N)=O)cc(-c2ccc(Cl)cc2)cc1-c1ccc(S(N)(=O)=O)cc1`, which inhibition is on record?
Answer: 2.38%

Question: `CS(=O)(=O)CCNCc1ccc(-c2ccc3ncnc(Nc4ccc(OCc5cccc(C(F)(F)F)c5)cc4)c3c2)o1` was tested. Which inhibition did it give?
Answer: 4.18%

Question: How did the inhibition turn out when `NC(=O)c1ccc2c(-c3ccnc(NCCCO)n3)c(-c3ccc(F)cc3)nn2c1` was run?
Answer: 11.4%

Question: `COc1cc(Nc2ncc(-c3ccccc3)o2)cc(OC)c1` was tested. Which inhibition did it give?
Answer: 2.3%

Source: ChEMBL document CHEMBL1961873, “Compounds: GSK PKIS; Assays: Nanosyn kinase panel” (2012)
